Measured values from PubChem BioAssay.
Activity calls are given as the source filed them.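 How the source made its calls, unless noted: active means normalized viability below 100% at a tested concentration; inactive means the rest.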

Tests used:
[1] = drug combination growth inhibition, ovarian cancer – cell-based, oncology-focused library, rucaparib conditional, profiling panel (AID 1508598); details: patient-derived ovarian cancer cells, CellTiter-Glo viability, 144 h, active compounds read low
[2] = molecular target: NAD(+) hydrolase SARM1 (Homo sapiens) (UniProt Q6SZW1); assay: blocking NAD cleavage by SARM1 SAM-TIR – cell lysate, NAD-Glo luminescence (AID 1508614;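 active means compound whose remaining NAD level is above about 45 nM, limit read from the data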;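 further: higher remaining NAD means stronger inhibition of SARM1 NADase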); details: SAM-TIR HEK293T lysate NADase, at 1 µM, active compounds read high
[3] = at 0.000305 µM, OCI-C5x cells, with rucaparib 10 µM, 100% = cells with rucaparib alone
[4] = at 0.000305 µM, OCI-C5x cells, without rucaparib
[5] = at 0.000305 µM, OCI-P5x cells, with rucaparib 20 µM, 100% = cells with rucaparib alone
[6] = at 0.000305 µM, OCI-P5x cells, without rucaparib
[7] = at 0.00122 µM, OCI-C5x cells, with rucaparib 10 µM, 100% = cells with rucaparib alone
[8] = at 0.00122 µM, OCI-C5x cells, without rucaparib
[9] = at 0.00122 µM, OCI-P5x cells, with rucaparib 20 µM, 100% = cells with rucaparib alone
[10] = at 0.00122 µM, OCI-P5x cells, without rucaparib
[11] = at 0.00488 µM, OCI-C5x cells, with rucaparib 10 µM, 100% = cells with rucaparib alone
[12] = at 0.00488 µM, OCI-C5x cells, without rucaparib
[13] = at 0.00488 µM, OCI-P5x cells, with rucaparib 20 µM, 100% = cells with rucaparib alone
[14] = at 0.00488 µM, OCI-P5x cells, without rucaparib
[15] = at 0.0195 µM, OCI-C5x cells, with rucaparib 10 µM, 100% = cells with rucaparib alone
[16] = at 0.0195 µM, OCI-C5x cells, without rucaparib
[17] = at 0.0195 µM, OCI-P5x cells, with rucaparib 20 µM, 100% = cells with rucaparib alone
[18] = at 0.0195 µM, OCI-P5x cells, without rucaparib
[19] = at 0.0781 µM, OCI-C5x cells, with rucaparib 10 µM, 100% = cells with rucaparib alone
[20] = at 0.0781 µM, OCI-C5x cells, without rucaparib
[21] = at 0.0781 µM, OCI-P5x cells, with rucaparib 20 µM, 100% = cells with rucaparib alone
[22] = at 0.0781 µM, OCI-P5x cells, without rucaparib
[23] = at 0.313 µM, OCI-C5x cells, with rucaparib 10 µM, 100% = cells with rucaparib alone
[24] = at 0.313 µM, OCI-C5x cells, without rucaparib
[25] = at 0.313 µM, OCI-P5x cells, with rucaparib 20 µM, 100% = cells with rucaparib alone
[26] = at 0.313 µM, OCI-P5x cells, without rucaparib
[27] = at 1.25 µM, OCI-C5x cells, with rucaparib 10 µM, 100% = cells with rucaparib alone
[28] = at 1.25 µM, OCI-C5x cells, without rucaparib
[29] = at 1.25 µM, OCI-P5x cells, with rucaparib 20 µM, 100% = cells with rucaparib alone
[30] = at 1.25 µM, OCI-P5x cells, without rucaparib
[31] = at 5 µM, OCI-C5x cells, with rucaparib 10 µM, 100% = cells with rucaparib alone
[32] = at 5 µM, OCI-C5x cells, without rucaparib
[33] = at 5 µM, OCI-P5x cells, with rucaparib 20 µM, 100% = cells with rucaparib alone
[34] = at 5 µM, OCI-P5x cells, without rucaparib

Sequence of NAD(+) hydrolase SARM1 (Homo sapiens) (Q6SZW1 whole entry, looked up): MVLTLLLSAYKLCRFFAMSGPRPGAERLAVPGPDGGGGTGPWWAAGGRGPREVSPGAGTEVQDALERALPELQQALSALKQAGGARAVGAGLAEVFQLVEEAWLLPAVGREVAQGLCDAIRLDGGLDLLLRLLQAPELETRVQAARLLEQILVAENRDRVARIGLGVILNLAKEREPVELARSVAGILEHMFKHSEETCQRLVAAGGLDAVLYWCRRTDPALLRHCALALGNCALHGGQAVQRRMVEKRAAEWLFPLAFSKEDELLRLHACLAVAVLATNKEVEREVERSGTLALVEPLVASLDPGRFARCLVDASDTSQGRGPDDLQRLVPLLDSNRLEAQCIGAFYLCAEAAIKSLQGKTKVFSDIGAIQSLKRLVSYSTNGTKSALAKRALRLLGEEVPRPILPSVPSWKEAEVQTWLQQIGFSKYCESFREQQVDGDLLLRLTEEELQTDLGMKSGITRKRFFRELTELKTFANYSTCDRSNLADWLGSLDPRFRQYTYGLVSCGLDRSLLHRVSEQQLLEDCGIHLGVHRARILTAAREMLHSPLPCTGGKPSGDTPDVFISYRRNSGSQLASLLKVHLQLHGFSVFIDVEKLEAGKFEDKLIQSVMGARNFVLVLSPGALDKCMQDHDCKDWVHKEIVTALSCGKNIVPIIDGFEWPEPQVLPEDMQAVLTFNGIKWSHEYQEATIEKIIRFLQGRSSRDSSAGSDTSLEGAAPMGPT

CCCCCOC(=O)Nc1nc(=O)n([C@@H]2O[C@H](C)[C@@H](O)C2O)cc1F (stereo not given in full)
inactive: viability [1, 3] 114% | viability [1, 4] 111% | viability [1, 5] 115% | viability [1, 6] 116% | viability [1, 7] 119% | viability [1, 8] 120% | viability [1, 9] 123% | viability [1, 10] 115% | viability [1, 11] 111% | viability [1, 12] 126% | viability [1, 13] 115% | viability [1, 14] 123% | viability [1, 15] 126% | viability [1, 16] 113% | viability [1, 17] 115% | viability [1, 18] 123% | viability [1, 19] 101% | viability [1, 20] 111% | viability [1, 21] 121% | viability [1, 22] 118% | viability [1, 23] 106% | viability [1, 24] 109% | viability [1, 25] 115% | viability [1, 26] 123% | viability [1, 27] 105% | viability [1, 28] 117% | viability [1, 29] 113% | viability [1, 30] 116% | viability [1, 31] 107% | viability [1, 32] 114% | viability [1, 33] 121% | viability [1, 34] 122%

COc1cc2c(cc1O)CC[C@@H]1[C@H]2CC[C@]2(C)[C@H](O)CC[C@@H]12
inactive: viability [1, 3] 113% | viability [1, 4] 107% | viability [1, 5] 106% | viability [1, 7] 116% | viability [1, 8] 111% | viability [1, 10] 104% | viability [1, 11] 119% | viability [1, 12] 118% | viability [1, 13] 109% | viability [1, 14] 108% | viability [1, 15] 103% | viability [1, 16] 105% | viability [1, 18] 105% | viability [1, 19] 105% | viability [1, 20] 105% | viability [1, 21] 102% | viability [1, 22] 104% | viability [1, 23] 124% | viability [1, 24] 107% | viability [1, 25] 106% | viability [1, 26] 105% | viability [1, 27] 107% | viability [1, 29] 104% | viability [1, 31] 124% | viability [1, 32] 101%
active: viability [1, 6] 96.3% | viability [1, 9] 99.4% | viability [1, 17] 95.3% | viability [1, 28] 96.8% | viability [1, 30] 66.5% | viability [1, 33] 98.9% | viability [1, 34] 97.5%

CC(C)C[C@H](NP(=O)(O)O[C@@H]1O[C@@H](C)[C@H](O)[C@@H](O)[C@H]1O)C(=O)N[C@@H](Cc1c[nH]c2ccccc12)C(=O)O
inactive: viability [1, 3] 124% | viability [1, 4] 113% | viability [1, 5] 105% | viability [1, 7] 127% | viability [1, 8] 113% | viability [1, 10] 103% | viability [1, 11] 127% | viability [1, 12] 116% | viability [1, 13] 104% | viability [1, 15] 122% | viability [1, 16] 106% | viability [1, 17] 101% | viability [1, 19] 121% | viability [1, 20] 107% | viability [1, 23] 124% | viability [1, 24] 103% | viability [1, 27] 132% | viability [1, 28] 117% | viability [1, 31] 123% | viability [1, 32] 104%
active: viability [1, 6] 99.9% | viability [1, 9] 97.2% | viability [1, 14] 96.5% | viability [1, 18] 93.9% | viability [1, 21] 99.3% | viability [1, 22] 96.3% | viability [1, 25] 98.1% | viability [1, 26] 98.7% | viability [1, 29] 94.3% | viability [1, 30] 91.1% | viability [1, 33] 88.8% | viability [1, 34] 92%

Nc1ncn([C@@H]2O[C@H](CO)[C@@H](O)[C@@H]2O)c(=O)n1
active: viability [1, 33] 97.7% | viability [1, 34] 99.1%
inactive: viability [1, 3] 104% | viability [1, 4] 128% | viability [1, 5] 103% | viability [1, 6] 125% | viability [1, 7] 108% | viability [1, 8] 132% | viability [1, 9] 102% | viability [1, 10] 123% | viability [1, 11] 114% | viability [1, 12] 122% | viability [1, 13] 102% | viability [1, 14] 116% | viability [1, 15] 114% | viability [1, 16] 129% | viability [1, 17] 110% | viability [1, 18] 119% | viability [1, 19] 117% | viability [1, 20] 119% | viability [1, 21] 110% | viability [1, 22] 122% | viability [1, 23] 112% | viability [1, 24] 124% | viability [1, 25] 114% | viability [1, 26] 122% | viability [1, 27] 110% | viability [1, 28] 123% | viability [1, 29] 105% | viability [1, 30] 111% | viability [1, 31] 107% | viability [1, 32] 109%

CC(=O)O[C@]12CO[C@@H]1C[C@H](O)[C@]1(C)C(=O)[C@H](O)C3=C(C)[C@H](OC(=O)[C@H](O)[C@@H](NC(=O)OC(C)(C)C)c4ccccc4)C[C@](O)([C@H](OC(=O)c4ccccc4)C21)C3(C)C (stereo not given in full)
inactive: viability [1, 3] 118% | viability [1, 4] 115% | viability [1, 5] 120% | viability [1, 6] 106%
active: viability [1, 7] 86.4% | viability [1, 8] 76% | viability [1, 9] 93% | viability [1, 10] 33.3% | viability [1, 11] 37.6% | viability [1, 12] 32.6% | viability [1, 13] 70.1% | viability [1, 14] 19.5% | viability [1, 15] 41.9% | viability [1, 16] 35.3% | viability [1, 17] 56.6% | viability [1, 18] 16.8% | viability [1, 19] 38.2% | viability [1, 20] 33.7% | viability [1, 21] 61.2% | viability [1, 22] 19.8% | viability [1, 23] 41.5% | viability [1, 24] 37.8% | viability [1, 25] 55.6% | viability [1, 26] 18.6% | viability [1, 27] 47.4% | viability [1, 28] 41.3% | viability [1, 29] 55.9% | viability [1, 30] 20.7% | viability [1, 31] 37.7% | viability [1, 32] 56.7% | viability [1, 33] 34.2% | viability [1, 34] 16.1%

CO/N=C(\C(=O)N[C@@H]1C(=O)N2C(C(=O)O)=C(CSc3nnnn3C)CS[C@H]12)c1csc(N)n1
inactive: remaining NAD [2] 10 nM

CC(=O)OCC(=O)[C@]1(O)[C@H](C)C[C@H]2[C@@H]3CCC4=CC(=O)C=C[C@]4(C)[C@]3(F)[C@H](O)C[C@@]21C
inactive: viability [1, 3] 119% | viability [1, 4] 119% | viability [1, 5] 107% | viability [1, 6] 108% | viability [1, 7] 121% | viability [1, 8] 125% | viability [1, 9] 105% | viability [1, 10] 106% | viability [1, 11] 131% | viability [1, 12] 122% | viability [1, 13] 110% | viability [1, 14] 105% | viability [1, 15] 124% | viability [1, 16] 123% | viability [1, 17] 109% | viability [1, 19] 118% | viability [1, 20] 112% | viability [1, 21] 104% | viability [1, 23] 113% | viability [1, 24] 113% | viability [1, 25] 100% | viability [1, 27] 122% | viability [1, 28] 123% | viability [1, 31] 115% | viability [1, 32] 110%
active: viability [1, 18] 99.6% | viability [1, 22] 98.1% | viability [1, 26] 94.5% | viability [1, 29] 97.6% | viability [1, 30] 94.3% | viability [1, 33] 88.4% | viability [1, 34] 84.6%

COc1cc(=C2C=c3ccccc3=N2)[nH]/c1=C\c1[nH]c(C)cc1C
inactive: viability [1, 3] 118% | viability [1, 4] 122% | viability [1, 7] 127% | viability [1, 8] 124% | viability [1, 11] 132% | viability [1, 12] 114% | viability [1, 13] 105% | viability [1, 15] 115% | viability [1, 16] 115% | viability [1, 19] 110% | viability [1, 23] 131%
active: viability [1, 5] 81.8% | viability [1, 6] 30.2% | viability [1, 9] 69.4% | viability [1, 10] 19.5% | viability [1, 14] 97.2% | viability [1, 17] 98.9% | viability [1, 18] 97.5% | viability [1, 20] 79.1% | viability [1, 21] 29.2% | viability [1, 22] 77.3% | viability [1, 24] 93.7% | viability [1, 25] 13.2% | viability [1, 26] 18.4% | viability [1, 27] 89.4% | viability [1, 28] 91.7% | viability [1, 29] 10.1% | viability [1, 30] 22% | viability [1, 31] 37.7% | viability [1, 32] 21.3% | viability [1, 33] 1.33% | viability [1, 34] 3.6%
